Bioassay records (PubChem BioAssay)
Sampled rows, rich in hits. Any-hit rate of the full collection: about 10%.
GLA spleen mod = inhibits or activates alpha-galactosidase in human spleen homogenate; human spleen homogenate, 4MU-alpha-Gal fluorescence, 40 min; Potency, µM (doses to about 80 µM), for inactives: top-dose activity change, negative = inhibition, hits mostly inhibitors; hit rate 0.008% among 240,000; AID 2107;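 further: potency means the concentration at half of the fitted maximal effect; 0% = enzyme with vehicle and -100% = no enzyme basal signal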
Target sequence (P06280 32-429 limits assumed): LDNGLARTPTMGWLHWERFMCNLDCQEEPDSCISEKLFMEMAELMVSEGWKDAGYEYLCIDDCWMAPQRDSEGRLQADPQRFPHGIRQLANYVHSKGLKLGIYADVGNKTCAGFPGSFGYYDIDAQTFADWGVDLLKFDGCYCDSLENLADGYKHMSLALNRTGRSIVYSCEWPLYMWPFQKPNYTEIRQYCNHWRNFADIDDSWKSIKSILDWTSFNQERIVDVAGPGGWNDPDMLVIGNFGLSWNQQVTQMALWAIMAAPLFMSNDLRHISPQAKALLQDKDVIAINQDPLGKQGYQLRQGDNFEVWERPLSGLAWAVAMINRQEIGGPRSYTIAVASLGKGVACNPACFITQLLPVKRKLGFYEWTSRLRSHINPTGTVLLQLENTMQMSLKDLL
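Spleen homogenate 1 ug + cpd (titration) + 4-MU-alpha-D-galactopyranoside 1 mM; 37C 40 min; 50 mM citrate/phosphate pH 5.0, 0.01% Tween-20; stop pH 10; fluorescence 365/440; AC50 via Hill.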
GLA inh pH 4.5 = alpha-galactosidase A (human) inhibition, pH 4.5; P06280; purified enzyme, 4-MU-alpha-Gal fluorescence, pH 4.5; activity change, negative = inhibition, % at 105 µM; 230,000 tested, under 10 active; AID 1467;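 further: 0% = full activity with enzyme and -100% = basal without enzyme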
HPGD inh = inhibitors of human 15-hydroxyprostaglandin dehydrogenase (HPGD); P15428; purified HPGD, NADH fluorescence kinetic, PGE2 substrate; Potency, µM, for inactives: at the top dose activity change, negative = inhibition, usual class: inhibitors; hit rate 4.3% among 150,000; AID 894; active means well fitted inhibition curve with a large enough effect, not every such curve was filed as active; inconclusive means small, poorly fitted or top-dose-only effect, or another doubt; inactive means no such curve, though single readings can be large or run the other way; further: potency means the concentration at half of the fitted maximal effect
Target sequence (P15428 whole entry, looked up): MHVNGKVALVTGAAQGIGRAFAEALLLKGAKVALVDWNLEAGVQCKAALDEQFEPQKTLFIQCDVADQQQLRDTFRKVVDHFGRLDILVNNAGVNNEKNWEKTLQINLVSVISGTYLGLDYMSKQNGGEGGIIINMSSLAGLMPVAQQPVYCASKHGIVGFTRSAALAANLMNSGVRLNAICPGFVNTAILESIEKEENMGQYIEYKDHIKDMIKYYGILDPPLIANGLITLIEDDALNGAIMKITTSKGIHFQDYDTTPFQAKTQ
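20 nM HPGD preincubated 15 min at room temperature with compound in 50 mM Tris-HCl pH 8, 0.01% Tween 20. Started with 1 mM NAD+ and 30 uM prostaglandin E2; NADH fluorescence (360/450 nm) read 5 times over 30-s intervals, last minus first.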
ALDH1A1 block = inhibitors of human aldehyde dehydrogenase 1A1. P00352. Purified ALDH1A1, NADH fluorescence, propionaldehyde substrate. Potency, µM (doses to about 75.3 µM), without a hit: at the top dose activity, negative = inhibition, most hits filed as inhibitors. hit rate 7.3% among 220,000. AID 1030; active means well fitted inhibition curve with a large enough effect, not every such curve was filed as active; inconclusive means small, poorly fitted or top-dose-only effect, or another doubt; inactive means no such curve, though single readings can be large or run the other way;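 further: potency means the concentration at half of the fitted maximal effect; plate controls were no enzyme wells and a reference inhibitor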
PNC inhibitor = perinucleolar compartment assembly inhibition; PC3M PTB-GFP, PNC prevalence imaging, 16 h; active compounds read low; activity change (PNC), negative = inhibition, % at 10 µM; hit rate 3.1% among 140,000; AID 2417;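 active means readout at or below -70, meaning at least 70% loss of cells showing the perinucleolar compartment, a nuclear body marking cancer cells; inconclusive means readout between -30 and a set limit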;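 further: plate controls were DMSO wells for no effect and camptothecin positive control wells for full effect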
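Compounds are pinned in duplicate onto adhered PC3M cells stably expressing GFP-tagged PTB and incubated 16 h at 37 C. Cells are then fixed, nuclei stained with Hoechst, and PNC-positive cells counted.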
ALOX12 inhib = inhibitors of human 12-lipoxygenase (ALOX12); purified 12-hLO, xylenol orange hydroperoxide absorbance; Potency, µM (top dose mostly 57.1 µM), for the others: at the top dose activity change, negative = inhibition, actives largely listed as inhibitors; hit rate 0.12% among 150,000; further: potency means the concentration at half of the fitted maximal effect; nearly all actives have a fitted effect of over 55% in size
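Hydroperoxide output read as Fe(III)-xylenol orange absorbance, 573-to-405 nm ratio, after 30 min reaction with 40 uM arachidonic acid. Enzyme: 150 nM purified human 12hLO, 15 min compound preincubation; 25 mM Hepes pH 7.0, room temperature.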
Active calls of the source: *; ? = inconclusive; . = no result given; [ ] = another dose, or the depositor's remark. Unless noted, the call rests on the fitted dose curve; in most records, active means well fitted curve in the direction sought with a large enough effect; inconclusive means small, poorly fitted or top-dose-only effect, or another doubt; inactive means no such curve, though single readings can be large; an effect the other way counts as inactive or inconclusive. Unless noted, on the % scale 0 is the no-effect control and ±100 the full control effect.

SMILES	GLA spleen mod	GLA inh pH 4.5	HPGD inh	ALDH1A1 block	PNC inhibitor	ALOX12 inhib
Cc1cc(OCC(=O)NCCN2CCOCC2)cc(C)c1Br	-2%	0	-21%	1%	31	3%
CCCOc1ccc(N2C(=O)CC(SCCc3nc4ccccc4[nH]3)C2=O)cc1 (centres undefined)	5%	-1	.	?	.	.
Nc1c(C(=O)O)sc2nc(-c3ccccc3)cc(-c3ccc(F)cc3)c12	9%	-2	.	.	.	.
O=[N+]([O-])/C(=C\Nc1ccccc1)S(=O)(=O)c1ccccc1	4%	7	-8%	-7%	19	-3%
Cc1cc(C)nc(SC2=CS(=O)(=O)c3ccccc32)n1	2%	0	-22%	-13%	-16	-2%
CC(=O)Nc1ccc(S(=O)(=O)NC2=C(N3CCN(Cc4ccccc4)CC3)C(=O)c3ccccc3C2=O)cc1	0%	-1	-4%	16µM*	?	0%
Cc1ccc(S(=O)(=O)Nc2nc3ccc(S(=O)(=O)N4CCCC4)cc3s2)cc1	-1%	-3	13µM*	0.16µM*	12	-16%
CCOC(=O)c1ccc(Oc2nc(OC)nc(N(C)C)n2)cc1	7%	-3	-15%	24%	-93*	0%
O=C(CSc1nc2ncccc2[nH]1)c1ccc(F)cc1	3%	-3	-26%	?	-14	-4%
O=c1cc(CSc2nc(NCc3ccccc3)c3ccccc3n2)nc2ccc(Cl)cn12	14%	2	?	0%	7	0%
CCc1nnc(NC(=O)CSc2nc3cccnc3n2C2CCCCC2)s1	-15%	-5	-9%	2%	-30	-7%
O=C(NCCC1=CCCCC1)C1CCN(S(=O)(=O)c2ccc(Br)s2)CC1	-12%	-2	-9%	19µM*	?	-2%
Cc1cc(C)c(C#N)c(SCC2COc3ccccc3O2)n1 (centres undefined)	5%	-3	14µM*	?	-24	-15%
CCOCCCNC(=S)N1CCN(Cc2ccco2)CC1	-8%	3	.	14µM*	.	.
Cn1c(=O)c2c(nc(CN3CCN(c4ccccc4F)CC3)n2CCN2CCOCC2)n(C)c1=O	-1%	2	-9%	?	-100*	-3%
COC(=O)C1=C(C)N(Cc2ccccc2)C2=C3C(=O)CCCC3[C@@](O)(C(=O)OC)C(=O)N2C1c1ccccc1 (some centres undefined)	15%[17.5 µM]	.	.	10%[13.5 µM]	.	.
COC(=O)CCC(=O)COc1ccccc1C#N	3%	2	14µM*	?	9	-1%
Cc1cccc(NC(=O)/C(C#N)=C\c2cc(C)n(-c3ccc(C(=O)O)cc3)c2C)c1	-6%	-1	.	3.2µM*	.	.
FC(F)(F)c1ccccc1-c1ccc2ncnc(NCc3cccs3)c2c1	0%	.	.	?	.	.
CC1(C)CC(=O)C(C(C2=C(O)CC(C)(C)CC2=O)c2ccc(Br)s2)C(=O)C1 (centres undefined)	-1%	6	1.4µM*	3.5µM*	-1	-28%
COc1ccc([N+](=O)[O-])cc1NC(=O)c1ccco1	8%	-11	.	5%	.	.
Cc1cc(C)cc(NS(=O)(=O)c2ccc3[nH]cc(C(=O)N4CCc5ccccc54)c(=O)c3c2)c1	-2%	-9	-26%	10µM*	-17	-8%
CC(=O)ON(C(C)=O)S(=O)(=O)c1ccc(Cl)cc1	0%	-1	2%	-7%	.	-4%
COCCn1c(=O)c(-c2ccc(F)cc2)nc2cncnc21	-3%	.	-15%	-9%	.	-1%
O=C(NCc1ccco1)Nc1cccs1	8%	-17	-9%	28µM*	?	-16%
SMILES	GLA spleen mod	GLA inh pH 4.5	HPGD inh	ALDH1A1 block	PNC inhibitor	ALOX12 inhib
O=C(/C(=C/O)N=Nc1cccc(C(F)(F)F)c1)c1ccccc1	1%	-12	.	7.5µM*	.	.
c1ccc(CSc2ncnc3c2cnn3Cc2ccccc2)cc1	4%	5	?	?	-112*	-1%
CC(C)(C)CC(C)(C)NC(=O)/C=C/C(=O)O	-11%	3	.	.	.	.
CCOC(=O)C1CCCN(C(=O)c2cnn3c(C(F)(F)F)cc(-c4ccccc4)nc23)C1 (centres undefined)	-2%	-7	25µM*	?	5	-6%
CC(/C=N/n1c(-c2ccco2)n[nH]c1=S)=C\c1ccco1	1%	3	14µM*	32µM*	62	-14%
O=c1c2ccccc2sc2nc(C3CCCCC3)n(Cc3ccco3)c(=O)c12	8%	10	16µM*	1.4µM*	7	?
COc1ccc(N2C(=S)NC3N2C(=S)NC3(C)c2ccccc2)cc1 (centres undefined)	-1%	7	.	25µM*	.	.
O=C1CC2(CCCC2)CC(=O)N1CCCCNC[C@H]1COc2ccccc2O1	-2%	-2	-2%	10µM*	.	0%
c1ccc(CSc2nnc3c4ccccc4c4ccccc4c3n2)cc1	1%	6	0%	?	.	-4%[11.4 µM]
Cn1c(SCc2ccc(C(=O)Nc3nccs3)cc2)nnc1-c1ccccc1	12%	1	14µM*	?	20	10%
CC(NC(=O)Cn1ncc(Cl)c(Cl)c1=O)C12CC3CC(CC(C3)C1)C2 (centres undefined)	6%	6	-2%	?	18	1%
CCOC(=O)C1=C(C)OC(N)=C(C#N)C1c1c(C)nn(-c2ccc(C)cc2)c1Cl (centres undefined)	-7%	-4	-16%	8%	?	-22%
N[C@@H](Cc1cccc([N+](=O)[O-])c1)C(=O)O	.	.	-6%	-9%[13.5 µM]	.	3%[11.4 µM]
CCOC(=O)C(N)CSC1CC(=O)N(c2ccc(C(=O)OC)cc2)C1=O (centres undefined)	-13%	5	-10%	7.1µM*	-2	3%
CC(=O)n1nc(-c2ccccc2)nc1NCc1ccc(N(C)C)cc1	2%	-3	.	-5%	.	.
Cc1csc(SC(C)c2nc3scc(-c4ccccc4)c3c(=O)[nH]2)n1 (centres undefined)	3%	10	.	.	.	.
O=C(O)CNC(=O)c1ccc([N+](=O)[O-])cc1	-2%	.	-9%	1%	.	2%
Cc1nc(N2CCN(C(=O)c3ccco3)CC2)c2c3c(sc2n1)CC(C)CC3 (centres undefined)	-5%	-16	.	13µM*	.	.
O=c1ccc2ccc(O)c(O)c2o1	23%	-2	?	?	.	-5%
C=CCNC(=O)COC(=O)COc1ccc(Cl)cc1	2%	-2	.	5%	.	.
C=CC(=O)NN(C)c1ncc(C(F)(F)F)cc1Cl	0%	-1	.	8%	.	.
